Source: PubChem (National Center for Advancing Translational Sciences (NCATS))
NS1 function inh – influenza NS1 inhibition. Potency, µM (highest dose often 46.1 µM), for inactives: top-dose activity, positive = more growth. hit rate 0.4% among 270,000. AID 2326; calls by dose curve; further: potency means the concentration at half of the fitted maximal effect; actives are rising curves; nearly all actives have a fitted effect of over 50% in size
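Read-out: OD600 growth recovery of NS1-expressing budding yeast. Cells grown overnight at 30C in -URA glucose medium, washed, resuspended and diluted 1:100 in 2% galactose assay medium, pH 6.0. Same strain lacking NS1 served as positive control.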
SARS PLP yeast – SARS-CoV PLP inhibition in yeast. S. cerevisiae expressing SARS-CoV PLpro, growth rescue. Potency, µM (titrated, usually from 32.9 µM), for the others: at the top dose activity, positive = growth rescue, hits mostly activators. hit rate 0.19% among 330,000. AID 485353; calls by dose curve; further: potency means the concentration at half of the fitted maximal effect; 0% is about no effect; nearly all actives have a fitted effect of over 55% in size
TbPYK inhibitor – T. brucei pyruvate kinase inhibition. Q57TT1. TbPYK enzyme, Kinase-Glo Plus ATP luminescence, 45 min. Potency, µM (highest dose often 76.8 µM), for inactives: at the top dose activity, negative = inhibition, most hits filed as inhibitors. hit rate 0.12% among 410,000; further: potency means the concentration at half of the fitted maximal effect; on the % scale 0 is the no-effect control and ±100 the full control effect; nearly all actives have a fitted effect of over 50% in size
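Glycolytic pyruvate kinase of T. brucei was incubated with substrate, test compound and 130 uM ADP for 45 minutes at room temperature. Luminescent Kinase-Glo Plus signal was measured after 10 minutes.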
Cycloheximide cs – affects cycloheximide protein synthesis inhibition readout, counter-screen; max response, %; hit rate 12% among 300,000; cell reporter, cycloheximide protein synthesis inhibition counterscreen; in the data active means max response mostly above about 13%, no sharp cut-off; inactive means mostly below about 14%; further: read at 38.3 µM for the half of the compounds with a filed dose; 0% is about no effect
LmPK inhibitor – LmPK (Leishmania mexicana) enzyme inhibition; purified LmPK, Kinase-Glo ATP luminescence, 1 h; hit rate 0.37% among 290,000; Q27686; Potency, µM (doses to about 57.5 µM), for the others: at the top dose activity change, negative = inhibition, hits mostly inhibitors; further: potency means the concentration at half of the fitted maximal effect; on the % scale 0 is the no-effect control and ±100 the full control effect
Target sequence (Q27686 whole entry, looked up): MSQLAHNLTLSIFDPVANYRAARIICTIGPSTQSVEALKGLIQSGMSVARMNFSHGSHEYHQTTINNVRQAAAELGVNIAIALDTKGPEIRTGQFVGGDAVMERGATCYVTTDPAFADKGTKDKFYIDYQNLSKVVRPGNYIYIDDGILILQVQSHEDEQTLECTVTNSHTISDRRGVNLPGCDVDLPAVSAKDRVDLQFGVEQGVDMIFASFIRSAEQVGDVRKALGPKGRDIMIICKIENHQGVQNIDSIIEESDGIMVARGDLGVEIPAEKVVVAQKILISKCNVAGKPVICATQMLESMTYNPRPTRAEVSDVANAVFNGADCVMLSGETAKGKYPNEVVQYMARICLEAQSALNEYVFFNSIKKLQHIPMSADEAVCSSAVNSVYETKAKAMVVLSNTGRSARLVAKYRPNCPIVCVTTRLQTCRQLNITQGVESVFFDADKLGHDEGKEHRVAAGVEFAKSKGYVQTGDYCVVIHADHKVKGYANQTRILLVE
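0.1 nM LmPK, 0.5 mM PEP, 0.1 mM ADP; 50 mM imidazole pH 7.2, 7 mM MgCl2, 50 mM KCl; 1 h RT. Kinase-Glo luminescence readout, normalized to no-enzyme (full inhibition) and uninhibited wells.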
Shiga inhibitor – inhibitors of Shiga toxin in Vero cells | Vero cells, Shiga toxin protein synthesis inhibition reporter | inhibition, % at 38.7 µM | hit rate 9.2% among 290,000; in the data active means inhibition mostly above about 28%, no sharp cut-off; inactive means mostly below about 43%; further: 0% is about no effect
Active calls of the source: *. Shown is part of a subset that was picked to be rich in hits. Unless noted, the call rests on the fitted dose curve; in most records, active means well fitted curve in the direction sought with a large enough effect; inconclusive means small, poorly fitted or top-dose-only effect, or another doubt; inactive means no such curve, though single readings can be large; an effect the other way counts as inactive or inconclusive.

How did C=CCOc1ccc(/C=N/Nc2ccccn2)cc1OC do in these assays?
SARS PLP yeast: -1%; TbPYK inhibitor: -9%; Cycloheximide cs: 57*; LmPK inhibitor: 1%; Shiga inhibitor: 101*

What do the screens show for `CCc1ccc(OCC(=O)N(C)C)c(Br)c1`?
NS1 function inh: 0%; SARS PLP yeast: -1%; TbPYK inhibitor: -1%; Cycloheximide cs: 5; LmPK inhibitor: 2%; Shiga inhibitor: 1

What do the screens show for `N/C(=N\OC(=O)Cc1ccccc1[N+](=O)[O-])c1cccc(Br)c1`?
NS1 function inh: -9%; SARS PLP yeast: -4%; TbPYK inhibitor: 7%; Cycloheximide cs: 18*; LmPK inhibitor: -2%; Shiga inhibitor: 27

How did Cc1ccc(C(C)C)cc1OCC(=O)Nc1ccc(-n2cnnn2)cc1 do in these assays?
SARS PLP yeast: -7%; TbPYK inhibitor: 2%

Results for COc1ccc(C(=O)NC2CCSc3ccccc32)cc1F (centres undefined) ?
NS1 function inh: -17%; SARS PLP yeast: -1%; TbPYK inhibitor: -3%; Cycloheximide cs: 13*; LmPK inhibitor: 2%; Shiga inhibitor: 7

How did O=C(Nc1ccc(Cl)cc1)N1CCSc2ccccc21 do in these assays?
NS1 function inh: -7%; SARS PLP yeast: -2%; TbPYK inhibitor: -13%; Cycloheximide cs: 35*; LmPK inhibitor: -1%; Shiga inhibitor: 27

What do the screens show for `Cc1ccc(C2C3=C(CC(C)(C)CC3=O)Nc3[nH]c(=S)[nH]c(=O)c32)cc1` (centres undefined)?
NS1 function inh: 8.9µM*; SARS PLP yeast: 3%; TbPYK inhibitor: 0%; Cycloheximide cs: 7; LmPK inhibitor: 1%; Shiga inhibitor: -5

How did Cc1cc(NC(=O)CC2CCCC2)ccc1Br do in these assays?
NS1 function inh: -43%; SARS PLP yeast: -8%; TbPYK inhibitor: 1%; Cycloheximide cs: 26*; LmPK inhibitor: 1%; Shiga inhibitor: 62*

How did O=c1c2ccccc2nnn1COc1cccc(Cl)c1 do in these assays?
NS1 function inh: -3%; SARS PLP yeast: -1%; TbPYK inhibitor: -3%; Cycloheximide cs: 55*; LmPK inhibitor: -12%; Shiga inhibitor: 124*

What do the screens show for `O=C(NCc1ccc2c(c1)OCO2)c1ccccc1Cl`?
TbPYK inhibitor: 3%

What do the screens show for `O=C(OCC(=O)C12CC3CC(CC(C3)C1)C2)c1ccccn1`?
NS1 function inh: -10%; SARS PLP yeast: 3%; TbPYK inhibitor: 3%; Cycloheximide cs: 13; LmPK inhibitor: 0%; Shiga inhibitor: -10

Results for CCOC(=O)C(=O)Nc1ccccc1C(N)=O ?
NS1 function inh: -1%; SARS PLP yeast: 0%; TbPYK inhibitor: -3%; Cycloheximide cs: -2; LmPK inhibitor: 4%; Shiga inhibitor: -2

How did O=C(Nc1ccc(-c2nc3ccccc3[nH]2)cc1)C1CCCN(Cc2ccn[nH]2)C1 (centres undefined) do in these assays?
TbPYK inhibitor: -2%

What do the screens show for `COc1ccc(NC(=O)CCSc2nc(C)cs2)cc1`?
NS1 function inh: 7%; SARS PLP yeast: 2%; TbPYK inhibitor: -4%; Cycloheximide cs: 32*; LmPK inhibitor: 1%; Shiga inhibitor: 131*

What do the screens show for `c1ccc(CN2CCc3nc4ccccc4cc3C2)cc1`?
NS1 function inh: -35%; SARS PLP yeast: 15%; TbPYK inhibitor: 5%; Cycloheximide cs: 26*; LmPK inhibitor: -3%; Shiga inhibitor: 59*

How did Fc1ccccc1CSc1nnc(-c2ccccc2)o1 do in these assays?
NS1 function inh: -94%; SARS PLP yeast: -14%; TbPYK inhibitor: 2%; Cycloheximide cs: 50*; LmPK inhibitor: -8%; Shiga inhibitor: 75*

Results for C/C(CCc1ccc2c(c1)OCO2)=N\NC(=O)c1ccccc1Cl ?
NS1 function inh: 18%; SARS PLP yeast: 2%; TbPYK inhibitor: 2%; Cycloheximide cs: 24*; LmPK inhibitor: -1%; Shiga inhibitor: 13

How did Cc1[nH]n(-c2ccccc2)c(=O)c1/C=N/O do in these assays?
NS1 function inh: 7%; SARS PLP yeast: -2%; TbPYK inhibitor: 0%; Cycloheximide cs: -2; LmPK inhibitor: -7%; Shiga inhibitor: -15

How did Cc1cc(Cl)ccc1NC(=S)NC1CCCC1 do in these assays?
NS1 function inh: -11%; SARS PLP yeast: 20%; TbPYK inhibitor: 0%; Cycloheximide cs: 12*; LmPK inhibitor: -3%; Shiga inhibitor: 32*

What do the screens show for `CCCN1CCC(=O)N(CCSc2ccc(Br)cc2)CC1`?
Cycloheximide cs: 35*; Shiga inhibitor: 56*

How did CC(=O)c1ccc(Nc2nc(N3CCOCC3)nc(N3CCOCC3)n2)cc1 do in these assays?
NS1 function inh: 0%; SARS PLP yeast: 1%; TbPYK inhibitor: 6%; Cycloheximide cs: 17*; LmPK inhibitor: -1%; Shiga inhibitor: 31

Results for CCc1nnc(NC(=O)c2ccc3ccccc3n2)s1 ?
SARS PLP yeast: 2%; TbPYK inhibitor: -15%; Cycloheximide cs: 45*; LmPK inhibitor: -19%; Shiga inhibitor: 70*

What do the screens show for `CC1(C)O[C@H]2[C@@H](O1)[C@@H](C(=O)Nc1cc(F)ccc1F)O[C@@H]1OC(C)(C)O[C@@H]12`?
TbPYK inhibitor: 2%

What do the screens show for `O=C(CSc1nc2c([nH]c3ccccc32)c(=O)n1-c1ccccc1F)Nc1ccccc1C(F)(F)F`?
TbPYK inhibitor: 1%

Results for COc1ccc(N2CCN(C(=O)COC(=O)CC(NC(N)=O)c3ccc(Cl)cc3)CC2)cc1 (centres undefined) ?
TbPYK inhibitor: 1%

Results for Cn1nc(C(F)(F)F)cc1-c1ccc(S(N)(=O)=O)s1 ?
NS1 function inh: 5%; SARS PLP yeast: 1%; TbPYK inhibitor: 5%; Cycloheximide cs: 38*; LmPK inhibitor: 2%; Shiga inhibitor: 68*

What do the screens show for `COc1cc2ncn(-c3cc(OCc4ccccc4C(F)(F)F)c(C(N)=O)s3)c2cc1OC`?
TbPYK inhibitor: 0%

How did CCCCN(C(=O)C1=CC=CN2CCS(=O)(=O)N=C12)c1ccccc1 do in these assays?
SARS PLP yeast: -1%; TbPYK inhibitor: 0%

Results for CCNC(=O)/C=C1\NC(C)(C)Cc2c1ccc1ccccc21 ?
NS1 function inh: -11%; SARS PLP yeast: -11%; TbPYK inhibitor: -6%; Cycloheximide cs: 0; LmPK inhibitor: 13%; Shiga inhibitor: -9

How did Cc1ccc(-c2nc(-c3ccc(Cl)cc3)sc2CC(=O)O)c(C)c1 do in these assays?
SARS PLP yeast: -1%; TbPYK inhibitor: 0%; Cycloheximide cs: 28*; LmPK inhibitor: -2%; Shiga inhibitor: 7
